Screening data: PubChem, National Center for Advancing Translational Sciences (NCATS)
An excerpt weighted towards active compounds, which were near 11% of everything screened.
PI5P4K alpha inh: blocks human PI5P4K alpha kinase activity; P48426; PI5P4Kalpha enzyme, ADP-Glo luminescence, 60 min; active compounds read low; max response, %; 1.2% of 330,000 active; AID 652105; active means max response of -50% or lower; inconclusive means between -30% and -50%; inactive means -30% or higher; further: value at the top dose of about 77 µM; on the % scale 0 is the no-effect control and ±100 the full control effect
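Human PI5P4Kalpha with substrate in 0.038 M HEPES pH 7.4, 0.28 mM EGTA, 0.1% CHAPS, 5% DMSO; reaction started with 5 microM ATP (final), 60 min at room temperature. ADP formed read by ADP-Glo luminescence.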
L3MBTL1 block: inhibitors of human L3MBTL1. Q9Y468. 0.66% of 230,000 active. Potency, µM (series often up to 57.1 µM), inactives show at the top dose activity, negative = inhibition, most hits filed as inhibitors. AlphaScreen L3MBTL1–H3K9me1 peptide binding; further: potency means the concentration at half of the fitted maximal effect; on the % scale 0 is the no-effect control and ±100 the full control effect; nearly all actives have a fitted effect of over 60% in size
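Read-out is AlphaScreen signal from streptavidin donor and nickel chelate acceptor beads (10 ug/mL final each) bridging L3MBTL1 (50 nM) and biotinylated K9-monomethylated H3(1-15) peptide (75 nM), after 30 min compound exposure at room temperature.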
G9a inh: blocks human histone lysine methyltransferase G9a. G9a H3K9 monomethylation, AlphaScreen, 2 h. 8.8% of 350,000 active. Potency, µM (doses to about 102 µM), without a hit: top-dose activity, negative = inhibition, actives largely listed as inhibitors. Q96KQ7; further: potency means the concentration at half of the fitted maximal effect; on the % scale 0 is the no-effect control and ±100 the full control effect; nearly all actives have a fitted effect of over 75% in size
Target sequence (Q96KQ7 913-1193 limits assumed): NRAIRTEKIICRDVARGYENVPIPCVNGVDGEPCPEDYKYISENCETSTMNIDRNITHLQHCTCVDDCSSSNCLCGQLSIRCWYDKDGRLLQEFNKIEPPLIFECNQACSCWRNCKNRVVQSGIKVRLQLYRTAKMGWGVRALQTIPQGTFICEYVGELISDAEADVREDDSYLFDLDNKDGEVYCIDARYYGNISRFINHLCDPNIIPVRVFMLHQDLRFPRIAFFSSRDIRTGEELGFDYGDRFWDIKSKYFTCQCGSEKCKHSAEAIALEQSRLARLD
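Enzyme 20 nM + cpd, 15 min RT; add b-H3K9 pep 500 nM / SAM 20 uM; 2 h RT; anti-H3K9me1 Ab 0.5 ug/mL + SA donor / anti-rabbit acceptor beads 20 ug/mL each, 10 min; AlphaScreen read.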
HP1b chromo inh: inhibitors of HP1-beta chromodomain binding to methylated histone tails | AID 540317 | 0.56% of 390,000 active | Potency, µM (top dose mostly 114 µM), without a hit: at the highest dose activity change, negative = inhibition, actives largely listed as inhibitors | AlphaScreen HP1-beta / biotin-H3K9me3 peptide binding | P83916; further: potency means the concentration at half of the fitted maximal effect; nearly all actives have a fitted effect of over 70% in size
Target sequence (P83916 whole entry, looked up): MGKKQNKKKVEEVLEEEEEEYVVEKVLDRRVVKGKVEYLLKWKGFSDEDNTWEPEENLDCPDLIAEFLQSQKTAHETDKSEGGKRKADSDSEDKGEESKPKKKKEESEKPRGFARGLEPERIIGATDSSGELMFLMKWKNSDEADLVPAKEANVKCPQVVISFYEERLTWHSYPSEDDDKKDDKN
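HP1-beta protein (50 nM final) preincubated 30 min at room temperature with biotinylated H3(1-18)K9me3 peptide (50 nM) in PBS pH 7.4, 0.01% Tween-20, then compound added for 30 min. AlphaScreen streptavidin donor/nickel chelate acceptor beads (10 ug/mL final), 30 min dark, luminescence read.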
JMJD2A Tudor: JMJD2A Tudor domain (human) inhibition; O75164; AID 504339; 4.4% of 390,000 active; Potency, µM (series often up to 114 µM), for the others: at the highest dose activity change, negative = inhibition, usual class: inhibitors; AlphaScreen JMJD2A-Tudor / H3K4me3 peptide binding; further: potency means the concentration at half of the fitted maximal effect; on the % scale 0 is the no-effect control and ±100 the full control effect; nearly all actives have a fitted effect of over 50% in size
BAZ2B inh: blocks human BAZ2B | AlphaScreen BAZ2B-H3K14Ac peptide displacement | Potency, µM (top dose mostly 114 µM), without a hit: top-dose activity change, negative = inhibition, most hits filed as inhibitors | 4.4% of 360,000 active | AID 504333; further: potency means the concentration at half of the fitted maximal effect; on the % scale 0 is the no-effect control and ±100 the full control effect; nearly all actives have a fitted effect of over 60% in size
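Inhibition is scored as reduced AlphaScreen emission. The BAZ2B/b-H3(5-23)K14Ac complex (50 nM each) in PBS pH 7.4, 0.01% Tween-20 meets compound (up to 110 uM) for 30 min at RT before bead addition.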
Active calls of the source: *; [ ] = another dose, or the depositor's remark. Unless noted, the call rests on the fitted dose curve; in most records, active means well fitted inhibition curve with a large enough effect; inconclusive means small, poorly fitted or top-dose-only effect; inactive means no such curve, though single readings can be large or run the other way.

Results for C=CCOc1ccc(CNn2cn[nH]c2=S)cc1OCC ?
L3MBTL1 block: -0.7%; G9a inh: 32.3%[0.501 µM]; HP1b chromo inh: 20.3%; JMJD2A Tudor: 8.91µM*; BAZ2B inh: -3.8%

What do the screens show for `Cc1cc(C(=O)C[N+]2(C)CCOCC2)c(C)n1-c1ccc(Br)cc1`?
PI5P4K alpha inh: 3.0; L3MBTL1 block: 12.2%; G9a inh: -26.9%; HP1b chromo inh: -5.1%; JMJD2A Tudor: inconclusive; BAZ2B inh: -36.8%

Results for O=C(CC1C(=O)NCCN1Cc1ccc(-c2ccccc2)cc1)NCCOc1cccnc1 (stereo not given) ?
PI5P4K alpha inh: -7.2; L3MBTL1 block: -4.0%; G9a inh: 50.1µM*; HP1b chromo inh: 11.3%; JMJD2A Tudor: -27.7%; BAZ2B inh: -9.2%

How did CCOC(=O)C1=c2s/c(=C\c3ccncc3)c(=O)n2C(N)=C(C(=O)OC)C1c1ccncc1 (stereo not given) do in these assays?
PI5P4K alpha inh: -0.9; L3MBTL1 block: 2.4%; G9a inh: -48.2%; HP1b chromo inh: 44.7%; JMJD2A Tudor: -24.8%; BAZ2B inh: -15.8%

How did CCOc1cc(/C=C2\C(=O)N(Cc3ccco3)C(C)=C2C(=O)OC)ccc1O do in these assays?
PI5P4K alpha inh: -14.7; L3MBTL1 block: -29.1%; G9a inh: 8.91µM*; HP1b chromo inh: 20µM*; JMJD2A Tudor: 17.8µM*; BAZ2B inh: 50.1µM*

What do the screens show for `Cc1ccccc1N=Nc1ccc(N=Nc2c(O)ccc3ccccc23)c(C)c1`?
G9a inh: 1.26µM*

What do the screens show for `Cc1csc(CNc2ncnc3ccc(-c4ccoc4)cc23)c1`?
L3MBTL1 block: -10.5%; G9a inh: 19.9%[2.33 µM]; HP1b chromo inh: 16.5%; JMJD2A Tudor: -26.1%; BAZ2B inh: inconclusive

How did CCN(C(=O)CCS(=O)(=O)c1cc2[nH]c(=O)c(=O)[nH]c2cc1C)c1ccccc1 do in these assays?
G9a inh: -27.9%[59 µM]; HP1b chromo inh: 30.8%; JMJD2A Tudor: -3.4%; BAZ2B inh: -14.2%

What do the screens show for `CCC(C)NC(=O)CSc1nc2scc(-c3ccccc3)c2c(=O)[nH]1` (stereo not given)?
PI5P4K alpha inh: -6.8; L3MBTL1 block: 0.1%; G9a inh: inconclusive; HP1b chromo inh: 18.8%; JMJD2A Tudor: -1.7%; BAZ2B inh: -7.8%

What do the screens show for `Cc1ccc(NC(=S)NC(=O)C2CCCC2)cc1C`?
PI5P4K alpha inh: -2.1; G9a inh: 35.5µM*; HP1b chromo inh: 53.8%; JMJD2A Tudor: 6.2%; BAZ2B inh: -7.7%

Results for COCCN(CC(=O)Nc1cccc(S(=O)(=O)N2CCCC2)c1)Cc1nc2ccccc2c(=O)[nH]1 ?
PI5P4K alpha inh: -10.8; L3MBTL1 block: 6.6%; G9a inh: 50.1µM*; HP1b chromo inh: 15.4%; JMJD2A Tudor: -21.6%; BAZ2B inh: 11.5%

Results for O=C(NCC(c1cccs1)N1CCOCC1)c1ccccc1NS(=O)(=O)c1ccc(Br)cc1 (stereo not given) ?
PI5P4K alpha inh: -3.6; L3MBTL1 block: -4.9%; G9a inh: -13.8%; HP1b chromo inh: 16.4%; JMJD2A Tudor: -21.2%; BAZ2B inh: -2.7%

Results for CC(C)Nc1nc(NC(C)C)nc(C(=O)OCCO)n1 ?
PI5P4K alpha inh: -0.5; G9a inh: inconclusive; HP1b chromo inh: 29.6%; JMJD2A Tudor: 50.1µM*; BAZ2B inh: 35.5µM*

Results for COc1ccc(NC(=O)CC(NCc2ccccn2)C(=O)O)cc1 (stereo not given) ?
PI5P4K alpha inh: -4.0; L3MBTL1 block: 14.1µM*; G9a inh: 7.7%; HP1b chromo inh: 40.1%; JMJD2A Tudor: 12.6µM*; BAZ2B inh: 3.16µM*

How did S=C(NCc1ccco1)N1CCN(c2ccccc2Cl)CC1 do in these assays?
PI5P4K alpha inh: 0.0; L3MBTL1 block: -6.7%; G9a inh: 56.2µM*; HP1b chromo inh: -11.1%; JMJD2A Tudor: -28.1%; BAZ2B inh: -31.9%

How did O=C(C1CC1)N1CCc2cc(Br)cc(S(=O)(=O)NCCCN3CCCC3)c21 do in these assays?
L3MBTL1 block: -21.9%; G9a inh: 50.1µM*; HP1b chromo inh: 4.1%; JMJD2A Tudor: inconclusive; BAZ2B inh: 7.2%

How did C=C(C)C(=O)Nc1cccc(C2=NOC3(C2)C[C@@H](C(N)=O)N(C(=O)/C=C/C=C/C)C3)c1 (stereo not given in full) do in these assays?
PI5P4K alpha inh: -50.3*; G9a inh: inconclusive; HP1b chromo inh: inconclusive; JMJD2A Tudor: 3.16µM*; BAZ2B inh: 2µM*
